For 36 molecules, composite z-score results are on record in PubChem BioAssay.

The experiment relates to XIP peptide (Xip251-270). The experiment can be described thus: small-molecule binders of XIP peptide, primary screen, biochemical, small-molecule microarray, fluorescence 635/667 nm, 0.5 µg/mL protein (AID 1183). As to conditions: small-molecule microarray binding, fluorescence 635 nm; higher = more signal.
As for `N#Cc1ccc(NN2C(C(O)c3ccccc3)C=CC3C(=O)N(c4ccccc4)C(=O)C32)cc1` (stereo unspecified), the composite z-score amounted to 0.026.

In the case of `O=C(NCc1ccccc1)[C@]1(Cc2ccccc2)N=C(c2ccc(OCCCO)cc2)O[C@@H]1c1ccccc1`, the composite z-score turned out to be 0.117.

As for `CC(C)CCC[C@@H](C)[C@H]1CC[C@@]2(C)C3=C(CC[C@]12C)[C@@]1(C)CC[C@H](OC(=O)C(C)(C)C)C(C)(C)C1CC3` (stereo partly specified), the composite z-score was -0.0722.

Regarding `NC(=O)NCC#Cc1ccc2c(c1)[C@]1(C(=O)N2)[C@H](c2ccc(OCCO)cc2)N2[C@H](c3ccccc3)[C@H](c3ccccc3)OC(=O)[C@H]2[C@@H]1C(=O)N1CCCCCCC1`, the composite z-score amounted to 0.501.

For the molecule `[N-]=[N+]=Nc1ccccc1[C@H]1OC(c2ccc(OCCCO)cc2)=N[C@@]1(Cc1ccccc1)C(=O)NCc1ccccc1`, the composite z-score is 0.596.

In the case of `COCCOC(=O)N1C(=O)[C@@]2(c3cc(C#CCC(C(=O)OC)C(=O)OC)ccc31)[C@H](C(=O)N1CCCCCCC1)[C@H]1C(=O)O[C@H](c3ccccc3)[C@H](c3ccccc3)N1[C@@H]2c1ccc(O)cc1`, the composite z-score is 0.729.

With `C=CC[C@]1(C(=O)NCC(O)CO)N=C(c2ccc(OCCCO)cc2)O[C@H]1c1ccccc1N=[N+]=[N-]` (stereo partly specified), the composite z-score was found to be 0.159.

With `O=C(Nc1cc(Br)ccc1C(=O)NCc1cccc(O)c1)c1ccccc1`, the composite z-score amounted to 0.597.

In the case of `CC1CC/C=C\[C@H]2OC34C=CCN(c5ccc(Cl)cc5)C(=O)[C@H]3N(C(CO)C(C)C)C(=O)[C@]4(C)C2C(=O)O1` (stereo partly specified), the composite z-score was 0.277.

In the case of `CC1=C2[C@@H](CCc3ccccc3)OB(O)C[C@@H]2[C@@H]2C(=O)C=CC(=O)[C@@H]2C1`, the composite z-score stood at 0.403.

Turning to `[N-]=[N+]=NCc1ccccc1C[C@]1(C(=O)NCCN2CCOCC2)COC(c2ccc(OCCCO)cc2)=N1`, the composite z-score worked out at 0.258.

With `COc1ccc(CCNC(=O)[C@@H]2c3ccccc3C(=O)N(Cc3ccccc3)[C@H]2c2ccc(CO)cc2)cc1`, the composite z-score amounted to 0.619.

Consider `C=CC[C@@]1(C(=O)NCC(O)CO)N=C(c2ccc(OCCCO)cc2)O[C@@H]1c1ccccc1` (stereo partly specified), for which the composite z-score amounted to 0.691.

On to `CO[C@H]1O[C@H](CO)[C@@H](OC(=O)Nc2cccc(F)c2)[C@H](OC(=O)Nc2ccc3c(c2)OCO3)[C@H]1OC(=O)Nc1ccc2c(c1)OCO2`, for which the composite z-score came to 0.813.

`COc1ccc(C#Cc2ccc3c(c2)[C@]2(C(=O)N3)[C@H](c3ccc(OCCO)cc3)N3[C@H](c4ccccc4)[C@H](c4ccccc4)OC(=O)[C@H]3[C@@H]2C(=O)N2CCN(c3ncccn3)CC2)cc1`: the composite z-score worked out at 0.0154.

Turning to `COCC(=C=CC[C@@H](O)c1ccccc1OCCO)C[C@@H](O)c1ccccn1`, the composite z-score was found to be 0.76.

`CCCN1C(=O)[C@@]2(Cc3ccccc3)N=C(c3ccc(OCCCO)cc3)O[C@H]2c2ccccc21`: the composite z-score worked out at 0.808.

On to `NC(=O)NCC#Cc1ccc2c(c1)[C@]1(C(=O)N2)[C@H](c2ccc(OCCO)cc2)N2[C@H](c3ccccc3)[C@H](c3ccccc3)OC(=O)[C@H]2[C@@H]1C(=O)N1CCN(c2ncccn2)CC1`, for which the composite z-score was 0.353.

Consider `C=CCC(OC(C)=O)[C@@H]1[C@@H](N(Cc2cccc3ccccc23)C(=O)c2ccc(C)cc2)c2cc(OCCCO)ccc2N1C(=O)c1ccc2ccccc2c1` (stereo partly specified), for which the composite z-score is 0.52.

On to `COc1ccc([Si](C)(C)[C@@H]2[C@@H](CC(=O)N(CCO)Cc3ccccc3)O[C@]3(C(=O)N(Cc4ccc(N5CCOC5=O)cc4)c4ccccc43)[C@H]2C)cc1`, for which the composite z-score was found to be 0.666.

Consider `COc1ccccc1CN1C(=O)c2ccccc2[C@](Cc2ccccc2I)(C(=O)NCCN2CCOCC2)[C@@H]1c1ccc(CO)cc1`, for which the composite z-score amounted to 0.755.

On to `CN(C)CCCN1C(=O)[C@@]2(Cc3ccccc31)c1ccccc1C(=O)N(Cc1ccccc1)[C@H]2c1ccc(CO)cc1`, for which the composite z-score is 0.324.

For the molecule `Cc1ccc(S[C@]2(C(=O)O)CC(=O)N(Cc3ccccc3C(F)(F)F)[C@@H]2c2ccc(CO)cc2)cc1`, the composite z-score was -0.174.

For `CCOC(=O)C1=CC[C@@H](c2ccccc2)N(S(=O)(=O)c2ccc(C)cc2)[C@H]1C=C(C)C`, the composite z-score was found to be 0.721.

Take `COCCOC(=O)N1C(=O)[C@@]2(c3cc(C#CCNC(N)=O)ccc31)[C@H](C(=O)N1CCCCCCC1)[C@H]1C(=O)O[C@H](c3ccccc3)[C@H](c3ccccc3)N1[C@@H]2c1ccc(OCCO)cc1`: the composite z-score is 0.28.

For the molecule `CC(C)CNC(=O)[C@@]1(C)c2ccccc2C(=O)N(Cc2ccccc2)[C@H]1c1ccc(CO)cc1`, the composite z-score is -0.951.

On to `C=CCC(OC(C)=O)[C@@H]1[C@@H](N(Cc2ccc(-c3ccccc3)cc2)C(=O)c2cccc3ccccc23)c2cc(OCCCO)ccc2N1C(=O)c1ccc2ccccc2n1` (stereo partly specified), for which the composite z-score came to 0.328.

As for `COc1ccc([Si](C)(C)[C@@H]2[C@@H](CCO)O[C@]3(C(=O)N(Cc4ccccc4)c4ccc(N5C(=O)COc6ccccc65)cc43)[C@H]2C)cc1`, the composite z-score is 0.667.

Turning to `C=C(COC)/C(=C/C[C@@H](OC(=O)c1ccncc1)c1cccc(OCCO)c1)c1cc(C(=O)OC)ccc1OC`, the composite z-score was 0.657.

On to `O=C1NC(=O)C2C1C=CC(C(O)c1ccc3c(c1)OCO3)N2Nc1ccc(Cl)cc1Cl` (stereo unspecified), for which the composite z-score stood at 0.726.

`[N-]=[N+]=NCc1ccccc1C[C@@]1(C(=O)NCCN2CCOCC2)N=C(c2ccc(OCCCO)cc2)O[C@@H]1c1ccccc1CN=[N+]=[N-]`: the composite z-score was 0.743.

Consider `C[N+](C)(C)CCCCCCNC(=O)[C@@H]1C[C@@H]2C(=O)NCC(=O)N2[C@@H]1c1ccc(O)cc1`, for which the composite z-score was 0.87.

Consider `COC(=O)[C@@]1(Cc2ccccc2N=[N+]=[N-])N=C(c2ccc(OCCCO)cc2)O[C@H]1c1ccccc1`, for which the composite z-score stood at 0.601.

Turning to `COCCOC(=O)N1C(=O)[C@@]2(c3cc(C#Cc4ccc(OC)cc4)ccc31)[C@H](C(=O)N1CCc3cc(OC)c(OC)cc3C1)[C@H]1C(=O)O[C@H](c3ccccc3)[C@H](c3ccccc3)N1[C@@H]2c1ccc(OCCO)cc1`, the composite z-score turned out to be 0.688.

Turning to `O=C1O[C@H](c2ccccc2)[C@H](c2ccccc2)N2[C@H]1[C@@H](C(=O)N1CCCCCCC1)[C@]1(C(=O)Nc3ccc(C#CCCO)cc31)[C@H]2c1ccc(OCCO)cc1`, the composite z-score worked out at 0.963.

For `CCCC[C@H]1OB(O)C[C@H]2C1=C(COc1ccccc1)Cn1c(=O)n(-c3ccccc3)c(=O)n12`, the composite z-score worked out at 0.286.
